Source: PubChem BioAssay (several laboratories)
Hits are enriched below; roughly 3.5% of the tested compounds scored in any of these assays.
Bead autofluor: compound fluorescence in toxin protease inhibitor counterscreen; compound autofluorescence counterscreen, microsphere flow cytometry; stronger effect = higher value; fluorescence intensity (no concentration beside the values); 360,000 compounds, 3.1% hits; AID 624483; in the data active means fluorescence intensity above about 16000; inconclusive means no clear call, values can overlap the other calls
Vc quorum ag: quorum light induction in luxS cqsA deficient V. cholerae | V. cholerae BH1578 lux reporter, luminescence, 6 h | 350,000 compounds, 0.16% hits | activation, % at 18.7 µM; in the data active means activation mostly above about 9.7%, no sharp cut-off; inconclusive means no clear call, values can overlap the other calls; inactive means mostly below about 3.7%
BoNT F protease: blocks Botulinum neurotoxin F light chain protease | Multiplex microsphere protease cleavage assay, flow cytometry | inhibition, % at 10 µM | 360,000 compounds, 0.22% hits | AID 588497; in the data active means inhibition above about 35%, passing the limit was not always enough; inconclusive means no clear call, values can overlap the other calls
Anthrax LF inh2: inhibitors of Bacillus anthracis lethal factor protease. P15917. multiplex microsphere protease cleavage assay, LF. inhibition, % at 10 µM. 360,000 compounds, 0.12% hits
Target sequence (P15917 whole entry, looked up): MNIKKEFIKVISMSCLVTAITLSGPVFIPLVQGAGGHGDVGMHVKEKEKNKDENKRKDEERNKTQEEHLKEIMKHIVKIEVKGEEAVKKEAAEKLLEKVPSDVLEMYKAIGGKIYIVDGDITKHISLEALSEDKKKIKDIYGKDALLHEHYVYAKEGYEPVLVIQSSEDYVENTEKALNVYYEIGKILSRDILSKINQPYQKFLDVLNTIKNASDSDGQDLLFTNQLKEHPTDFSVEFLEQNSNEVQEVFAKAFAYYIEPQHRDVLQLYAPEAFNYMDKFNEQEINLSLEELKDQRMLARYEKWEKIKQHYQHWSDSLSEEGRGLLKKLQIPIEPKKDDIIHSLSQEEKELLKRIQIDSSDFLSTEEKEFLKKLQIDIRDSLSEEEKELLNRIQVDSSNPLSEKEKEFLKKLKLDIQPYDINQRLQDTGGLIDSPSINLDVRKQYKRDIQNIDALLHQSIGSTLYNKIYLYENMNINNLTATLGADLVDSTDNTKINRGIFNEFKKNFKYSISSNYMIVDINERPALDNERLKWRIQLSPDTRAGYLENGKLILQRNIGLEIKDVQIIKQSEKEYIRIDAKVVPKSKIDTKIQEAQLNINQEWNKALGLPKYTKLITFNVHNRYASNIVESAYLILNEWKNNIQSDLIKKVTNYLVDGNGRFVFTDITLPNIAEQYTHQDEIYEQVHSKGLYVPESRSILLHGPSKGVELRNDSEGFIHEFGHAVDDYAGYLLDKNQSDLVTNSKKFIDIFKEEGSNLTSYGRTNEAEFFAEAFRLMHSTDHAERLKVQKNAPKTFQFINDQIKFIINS
BoNT-A LC inh2: inhibitors of Botulinum neurotoxin A light chain protease | multiplex microsphere protease substrate cleavage, flow cytometry | inhibition, % at 10 µM | 360,000 compounds, 0.17% hits | AID 588499
Each line names hits and unclear results; the compound was inactive in the other large screens; ! = not active in a repeat. Unless noted, no stated cut-off is given here; in the data, active means inhibition above about 30%; inconclusive means no clear call, values can overlap the other calls; inactive means below that.

O=C(Nc1c(F)cc(F)cc1Br)c1cccnc1	Bead autofluor 23919
CC(=O)Nc1ccc(S(=O)(=O)N2CCSC2c2ccc(Cl)cc2)cc1 (configuration not stated)	none
Cc1ccc(C)c(N2C(=O)CC(Cc3ccc(Cl)cc3)C2=O)c1 (configuration not stated)	none (no result: Bead autofluor, BoNT F protease, Anthrax LF inh2, BoNT-A LC inh2)
O=C(O)C1CCCC2CN3CCc4c([nH]c5ccccc45)C3C(O)C21 (configuration not stated)	none (no result: Bead autofluor, BoNT F protease, Anthrax LF inh2, BoNT-A LC inh2)
COc1cc(C=O)ccc1OCc1c(C)noc1C	Bead autofluor 21666
COc1ccc(C(=O)Nc2nc3cc(OC)c(OC)cc3c(=O)[nH]2)cc1	Bead autofluor 25582
Cc1ccc(C2C(=O)N(C3CCCC3)CC(=O)N2C2CCCCC2)cc1 (configuration not stated)	Bead autofluor 18594
O=C(CCc1nc(-c2ccccc2Cl)no1)NCC1CCCO1 (configuration not stated)	none
CC(=O)CSc1nsc(SCC(C)=O)c1C#N	none
O=C(CC12CC3CC(CC(C3)C1)C2)NCc1ccccc1	none
CC1CC(C)CN(CC(=O)c2c[nH]c3ccccc23)C1 (configuration not stated)	BoNT F protease 35.7
CC(=O)NCCn1c(SCC(=O)c2ccccc2)nc2ccccc2c1=O	Bead autofluor 23027
COc1ccc2nc(Nc3nc(CSc4ccc(C)cc4)cc(=O)[nH]3)nc(C)c2c1	none
C/C(=C\c1ccc(N(C)C)cc1)[N+](=O)[O-]	Bead autofluor 22567
CN(C)Cc1csc(Nc2ccc(C(=O)c3ccccc3)cc2)n1	none
COc1cccc(-c2ccc(=O)n(CC(=O)Nc3cc4c(cc3NC(C)=O)OCCO4)n2)c1	Bead autofluor 21027, BoNT-A LC inh2 inconclusive
O[C@H]1C[C@H](c2ccccc2)N(CC2CCCCC2)C[C@@H]1n1cc(C2CC2)nn1	none
CC(=O)Nc1cnn(Cc2ccc(Br)cc2)c1	Bead autofluor 24279
O=C(CSc1nnc(-c2ccco2)n1Cc1ccco1)Nc1ccccc1	none
Cc1ccc(S(=O)(=O)N2CCOCC2)c2nsnc12	Bead autofluor 17116
COc1ccccc1OC(C)C(=O)Nc1nc(-c2ccc(S(=O)(=O)N3CCOCC3)cc2)cs1 (configuration not stated)	Bead autofluor 23958, BoNT-A LC inh2 inconclusive
CCOc1cc(S(=O)(=O)NCc2ccncc2)ccc1Cl	none
COc1cc(C(=O)OCC(=O)NC2CCCC2)cc(NC(=O)c2ccco2)c1OC	Bead autofluor 20665
O=C(CS(=O)(=O)Cc1ccccc1)NCc1ccccc1Cl	none
COCCN(C(=O)CSc1nnc(C)n1-c1ccc(C)cc1)c1c(N)n(Cc2ccccc2)c(=O)[nH]c1=O	Bead autofluor 17749
O=C(Cc1ccc(NC(=O)C2CCCN(C(=O)CCc3ccccc3)C2)cc1)Nc1cccc(C(=O)N2CCCC2)c1 (configuration not stated)	none
CCN(CC)CCNC(=O)c1ccc2c(=O)n(C3CCCC3)c(=S)[nH]c2c1	Bead autofluor 20853
Cc1cc(Br)cn2ccnc12	Bead autofluor 22557
CCN(CC)c1ccc(C=Nc2ccc(C)cc2C)c(O)c1	BoNT-A LC inh2 36.8
CCn1c(SCc2nc3ccccc3[nH]2)nnc1-c1ccccc1OC	none
COc1ccc(S(=O)(=O)N2CCCCC2)cc1NC(=O)c1cccc(S(=O)(=O)N2CC(C)OC(C)C2)c1 (configuration not stated)	none
Cc1ccc(S(=O)(=O)/N=C(\N)Nc2nc(C)c3cc(C)ccc3n2)cc1	Bead autofluor 21184
CCOC(=O)c1cnn(-c2nc(-c3ccccc3F)cs2)c1C(F)(F)F	Bead autofluor 19894, BoNT-A LC inh2 inconclusive
O=C(O)c1ccc(Sc2nnc(-c3cccc(Br)c3)o2)c([N+](=O)[O-])c1	Bead autofluor 22792, BoNT-A LC inh2 inconclusive
Clc1ccc(-c2nnc3c4ccccc4nc(N4CCOCC4)n23)cc1Cl	Bead autofluor 21865, BoNT-A LC inh2 inconclusive
O=C(CCN1C(=O)c2ccccc2C1=O)Nc1cccc(S(=O)(=O)N2CCCCC2)c1	Bead autofluor inconclusive (no result: Vc quorum ag)
CCOC(=O)Cn1c(=O)c2c(nc(Br)n2CC(=O)OCC)n(C)c1=O	none
COc1cc(C)c(NC(=S)Nc2cccc(Cl)c2C)cc1OC	none
Brc1ccc(-c2nnc3c4ccccc4nc(N4CCOCC4)n23)cc1	Anthrax LF inh2 inconclusive, BoNT-A LC inh2 inconclusive
COc1ccc(N2C(=O)CCC(C(=O)c3ccccc3)=C2C)cc1	Bead autofluor 19774, BoNT-A LC inh2 inconclusive
COc1ccc(C(=O)CSc2nnc(-c3cc4ccccc4cc3O)n2Cc2ccco2)cc1	Bead autofluor 23275
CC1(C)CN(c2ccccc2)N(Cc2ccc(F)cc2)C1=O	Bead autofluor 18014
Cc1ccc(CCN2CC(C(=O)N3CCN(c4ccc(F)cc4)CC3)CC2=O)cc1 (configuration not stated)	Bead autofluor 20552
COC(=O)Cc1ccc(NC(=O)c2ccc(C)c(C)c2)cc1	Bead autofluor 24555
Cn1c(SCC(=O)N2CCN(c3ccccc3)CC2)nnc1-c1cc2ccccc2o1	Bead autofluor 16756
COC(=O)c1ccccc1NC(=O)Cn1c(-c2nonc2N)nc2ccccc21	Bead autofluor 20173
Cc1cccc[n+]1CC(=O)Nc1ccccc1	BoNT F protease 37
Nc1nc(CN2CCN(c3ccccn3)CC2)nc(Nc2ccc(F)cc2)n1	Bead autofluor 16591
O=C(CNC(=O)c1ccc(Br)o1)OCC(=O)c1cccc([N+](=O)[O-])c1	none
CCN(CC)CCCn1c(=S)[nH]c2cc(C(=O)OC)ccc2c1=O	Bead autofluor 23192
S=C(Nc1cccc(Cl)c1)N1CCOCC1	Bead autofluor 22806
CCCNC(=O)C1(CC2CC(c3ccccc3)=NO2)CCN(C(=O)CCCCCBr)CC1 (configuration not stated)	none
Cn1ncc(Cl)c1C(=O)N1CCN(c2ccc(Cl)c(Cl)c2)CC1	none
Cc1ccc(C(=O)O)cc1NC(=O)CCc1c(C)noc1C	none
O=C(NCc1ccccc1)c1ccc(-c2ccc(F)cc2)o1	Bead autofluor 21149, BoNT-A LC inh2 inconclusive
CC(=O)c1c(C)[nH]c(C(=O)COc2cc(C)cc(C)c2)c1C	Bead autofluor 21911
CCN(CC)CCCN(Cc1cc2cc3c(cc2[nH]c1=O)OCO3)C(=S)NCCCN(C)C	BoNT F protease inconclusive
CC(=NNC(=S)N(Cc1ccccn1)Cc1ccccn1)c1cnccn1	BoNT F protease 45, Anthrax LF inh2 40
O=C1C(Cc2ccc(F)cc2)SC(=Nc2ccccc2)N1c1ccccc1 (configuration not stated)	none
CCOC(=O)c1c(Nc2ccccc2)sc(/C=C2\C=Nc3ccccc32)c1O	Bead autofluor 17134
Nc1nc(CN2CCCCCC2)nc(Nc2ccc(F)cc2)n1	none
COC(=O)CN(C#N)c1nc(N(C)C)nc(N(C)C)n1	none
O=C(O)c1ccccc1C(=O)Nc1ccccn1	Bead autofluor 23171
CCn1nc(C)c(C(=O)Nc2cc(Oc3ccc(Cl)cc3)cc([N+](=O)[O-])c2)c1C	Bead autofluor 19896
Cc1nc(C)c(C(=O)Nc2ccc(Oc3ccccc3)cc2)o1	Bead autofluor 19915
CCN1CCN(Cc2c(O)ccc3c2O/C(=C\C=C\c2ccccc2)C3=O)CC1	BoNT-A LC inh2 35.3
